From PubChem BioAssay (NCATS)
Records with an inconclusive call do not appear. Entries that show only a call come without a potency. Active and inactive are the calls of the source. The call rests on the fitted dose curve; in most records, active means well fitted inhibition curve with a large enough effect; inconclusive means small, poorly fitted or top-dose-only effect; inactive means flat fitted curve, though single readings scatter.

Legend:
[1] = target: Glutathione peroxidase 1 (Homo sapiens) (UniProt P07203); test: Primary qHTS Assay for Inhibitors of Recombinant Selenoprotein Glutathione Peroxidase 1 (GPX1) (AID 1845191)
Procedure, shortened: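 GR-coupled readout: NADPH consumption tracked by fluorescence, ex 340/em 450 nm, at t=0 and after 15 min at RT. Final mix 10 nM GPX1, 1 mM GSH, 0.5 mM CHP, 0.5 mM NADPH, 100 nM GR, 0.01% BSA, following 30 min enzyme–compound preincubation.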

[2] = target: Phospholipid hydroperoxide glutathione peroxidase GPX4 (Homo sapiens) (UniProt P36969); test: Primary qHTS Assay for Inhibitors of Recombinant Selenoprotein Glutathione Peroxidase 4 (GPX4) (AID 1845192)
Procedure, shortened: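 Steps: GPX4 plus compound, 30 min RT; add GR/GSH/NADPH master mix; start with cumene hydroperoxide; read 340/450 nm fluorescence at 0 and 15 min. Finals were 200 nM GPX4, 1 mM GSH, 0.5 mM CHP, 0.5 mM NADPH, 100 nM GR.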
Further: nearly all actives have a fitted effect of over 65% in size.
Potency means the concentration at half of the fitted maximal effect.

Glutathione peroxidase 1 (Homo sapiens), sequence (P07203 whole entry, looked up): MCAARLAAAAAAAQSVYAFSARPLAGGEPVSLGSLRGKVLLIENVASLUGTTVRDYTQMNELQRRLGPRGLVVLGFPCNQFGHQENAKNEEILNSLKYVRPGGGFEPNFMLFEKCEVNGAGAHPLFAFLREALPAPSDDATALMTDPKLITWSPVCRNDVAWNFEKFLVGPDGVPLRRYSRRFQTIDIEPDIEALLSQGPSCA
Phospholipid hydroperoxide glutathione peroxidase GPX4 (Homo sapiens), sequence (P36969 whole entry, looked up): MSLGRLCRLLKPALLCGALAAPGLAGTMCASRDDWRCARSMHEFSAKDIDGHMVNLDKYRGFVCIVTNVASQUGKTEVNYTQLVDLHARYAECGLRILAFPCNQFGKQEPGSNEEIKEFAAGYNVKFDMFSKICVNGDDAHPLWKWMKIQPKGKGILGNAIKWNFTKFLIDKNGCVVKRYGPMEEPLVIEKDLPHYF

| SMILES | Potency [1] | Potency [2] |
| --- | --- | --- |
| CC(C(=O)O)c1ccc(C(=O)c2ccccc2)s1 (stereo not drawn) | inactive | inactive |
| O=c1[nH]c2ccccc2n1CCCN1CCN(C(c2ccccc2)c2ccccc2)CC1 | inactive | inactive |
| [O-][n+]1ccccc1SSc1cccc[n+]1[O-] | inactive | inactive |
| CC(C(=O)O)c1ccc(C(=O)c2cccs2)cc1 (stereo not drawn) | inactive | inactive |
| O=C(O)/C=C\C(=O)O | inactive | inactive |
| CCCCC1C(=O)N(c2ccccc2)N(c2ccc(O)cc2)C1=O (stereo not drawn) | inactive | inactive |
| Cc1c(C(=O)O)c(O)cc2c1C(=O)c1c(O)c([C@@H]3O[C@H](CO)[C@@H](O)[C@H](O)[C@H]3O)c(O)c(O)c1C2=O | inactive | inactive |
| CCOC(=O)c1ccccc1O | inactive | inactive |
| CN1C2CC(OC(=O)[C@H](CO)c3ccccc3)CC1C1OC12 (stereo partly drawn) | inactive | inactive |
| CSc1ccccc1N1CCN(CCCCCC(=O)NC2CCCc3ccccc32)CC1 (stereo not drawn) | inactive | inactive |
| CCCCCCCCc1ccc(-c2ccc(C(=O)O)cc2)cc1 | inactive | inactive |
| CN=c1nc(-c2ccccc2)n(-c2ccccc2)s1 | inactive | inactive |
| N.N.O=C(O)C1(C(=O)O)CCC1.[Pt] | inactive | 22.7 µM (active) |
| S=c1[nH]c2ccccc2s1 | inactive | inactive |
| N[C@@H](CC(=O)O)C(=O)O | inactive | inactive |
| O=C(OCc1ccccc1)c1ccccc1 | inactive | inactive |
| CCCSc1ccc2nc(NC(=O)OC)[nH]c2c1 | inactive | inactive |

| SMILES | Potency [1] | Potency [2] |
| --- | --- | --- |
| c1ccc(-c2ccccn2)nc1 | inactive | inactive |
| CCCCCCCCCCCCCCCC(=O)OC(CC(=O)O)C[N+](C)(C)C (stereo not drawn) | inactive | inactive |
| CC(C)NCC(O)COc1cccc2ccccc12 (stereo not drawn) | inactive | inactive |
| CC(C)NC[C@@H](O)c1ccc(O)c(O)c1 | inactive | inactive |
| O=C1CN(/N=C/c2ccc([N+](=O)[O-])o2)C(=O)N1 | inactive | inactive |
| NS(=O)(=O)C#Cc1ccccc1 | inactive | inactive |
| CCOc1ccc2nc(S(N)(=O)=O)sc2c1 | inactive | inactive |
| CCCCCCCCCCCCCCCC(=O)OC(C)C | inactive | inactive |
| O=C(O)c1cc(=O)c2ccccc2[nH]1 | inactive | inactive |
| CCCOC(=O)c1ccc(O)cc1 | inactive | inactive |
| Cn1ncc(S(=O)(=O)Cc2ccccc2)c(Br)c1=O | inactive | inactive |
| c1ccc2sc(SN3CCOCC3)nc2c1 | 20.2 µM (active) | inactive |
| Nc1ncnc2c1ncn2[C@@H]1O[C@H](COP(=O)(O)CP(=O)(O)OP(=O)(O)O)[C@@H](O)[C@H]1O | inactive | inactive |
| C=CCc1cccc(/C=N/NC(=O)CN2CCN(Cc3ccccc3)CC2)c1O | inactive | inactive |
| CCCCCCOc1ccccc1C(N)=O | inactive | inactive |
| C=CCCCCCCCCC(=O)O | inactive | inactive |
| N.N.N.N.N.N.N.N.N.N.N.N.N.N.O.O.[Ru+4].[Ru+5].[Ru+5] | inactive | inactive |
